This passage reports growth results from PubChem BioAssay (NCI).

The structures appear in SMILES notation. About 83,000 compounds went through this panel and 20% of them were active in at least one assay; those are over-represented in the sample as a whole.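 Growth was measured after 48 h exposure to one concentration of compound in 96-well plates. Values under 10 count as active.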 A number with no mark means an inactive call. Activity calls are given as the source filed them.

The experiment deals with SN12C renal. The experiment is described as follows: NCI-60 one-dose screen, 48 h (100 = growth as untreated, 0 = no growth, -100 = all killed). The conditions noted are these: 10 µM unless noted.
As for `Cc1ccc2c(NCCCN(C)C)c3c(C)nn(C)c3nc2c1`, the growth is 42.9%.

As for `CCc1ccccc1NC(=O)c1sc2nc3c(cc2c1N)C(=O)CCC3`, the growth is 45.4%.

As to `C#Cc1nc(Nc2cc(C)[nH]n2)c2ccccc2n1`, the growth was -31.6% (active).

As for `CC(=O)Oc1cc2cnc3c4cc(OC(C)=O)c(OC(C)=O)cc4ccc3c2cc1OC(C)=O`, the growth was 14.6%.

With `Cc1cc(Nc2nc(-c3cccnc3)nc3ccccc23)n[nH]1`, the growth was 58.9%.

For the molecule `CNC(=S)N/N=C/CSC/C=N/NC(=S)NC`, the growth was 104%.

For the molecule `COc1ccc(CN(c2ccc(C)cc2)C2OC(=O)c3ccccc32)cc1OC` (configuration not stated), the growth is 99.1%.

Regarding `COc1cccc(-n2cc(-c3nc(Nc4cc(C)[nH]n4)c4ccccc4n3)nn2)c1`, the growth was 41%.

For `COc1cc(OC)c(/C=C/c2cc[n+](C)c3ccccc23)c(OC)c1`, the growth is 10.7%.

In the case of `Cc1nn(-c2nc3ccccc3[nH]2)c2c1C(c1ccc3c(c1)OCO3)CC(=O)N2` (configuration not stated), the growth was 41.9%.

With `CC1(C)OCC2OC3(C(=O)O)OC(C)(C)OC3C2O1` (configuration not stated), the growth was 106%.

As for `NCc1cn2cc(Cl)sc2n1`, the growth was 105%.

For `COc1ccc(/C=N\NC(=O)c2ccncc2)cc1O`, the growth was 96.7%.

As for `Nc1cc2nc3ccccc3sc-2cc1=O`, the growth was 60.7%.

Turning to `N#CC1=C(N)Oc2c(ccc3ccccc23)C1c1cccs1` (configuration not stated), the growth was 26.5%.

Regarding `CCOC(=O)c1ccc2c(c1)nc(/C=C/c1ccc(Cl)cc1)n2-c1cc(C(C)(C)C)[nH]n1`, the growth was 74.6%.

Take `CCOC(=O)c1nc(Nc2cc(C)[nH]n2)c2ccccc2n1`: the growth is 97%.
